# Assay outcomes as filed in PubChem.
# ATXN viability: reduces viability in counter-screen for ATXN expression inhibitors; S2 cells (HEK-293 line with an ATXN2-luciferase reporter) viability, CellTiter-Fluor protease fluorescence, 24 h; Potency, µM (series often up to 56.7 µM), actives largely listed as cytotoxic; 400,000 compounds, 0.49% hits; also: nearly all actives have a fitted effect of over 40% in size
# Gal4-VP16 FLuc: Gal4-VP16 reporter inhibition counter-screen; Drosophila S2 Gal4-VP16 UAS-luciferase, luminescence, 20 h; Potency, µM (doses to about 53.6 µM), for inactives: top-dose activity, negative = inhibition, most hits filed as inhibitors; 310,000 compounds, 3.5% hits;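 also: Gal4-VP16 expression switched on by copper sulfate through the metallothionein promoter; % is scaled to controls: 0 for no effect and ±100 for the full control effect; nearly all actives have a fitted effect of over 50% in size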
# ATXN2 expr inh: ATXN2 expression inhibition; Potency, µM (titrated, usually from 57 µM), for the others: at the highest dose activity change, negative = inhibition, usual class: inhibitors; HEK-293 ATXN2-luciferase reporter, luminescence, 24 h; AID 1745845; 360,000 compounds, 0.72% hits; also: % is scaled to controls: 0 for no effect and ±100 for the full control effect; nearly all actives have a fitted effect of over 55% in size
#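 ATXN2-luciferase reporter cells (luciferase flanked by upstream and downstream ATXN2 gene portions) were treated 24 h at 37 °C with compounds at up to 57 uM. SteadyGlo luminescence gave expression; GF-AFC fluorescence gave viability.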
# RORg inh: blocks mouse ROR gamma transcriptional activity. P51450. Drosophila S2 Gal4-RORgamma UAS-luciferase reporter, 20 h. Potency, µM (titrated, usually from 53.6 µM), without a hit: top-dose activity change, negative = inhibition, usual class: inhibitors. 310,000 compounds, 5.4% hits. AID 2551; also: % is scaled to controls: 0 for no effect and ±100 for the full control effect; nearly all actives have a fitted effect of over 60% in size
# Target sequence (P51450 whole entry, looked up, the tested form may be a part): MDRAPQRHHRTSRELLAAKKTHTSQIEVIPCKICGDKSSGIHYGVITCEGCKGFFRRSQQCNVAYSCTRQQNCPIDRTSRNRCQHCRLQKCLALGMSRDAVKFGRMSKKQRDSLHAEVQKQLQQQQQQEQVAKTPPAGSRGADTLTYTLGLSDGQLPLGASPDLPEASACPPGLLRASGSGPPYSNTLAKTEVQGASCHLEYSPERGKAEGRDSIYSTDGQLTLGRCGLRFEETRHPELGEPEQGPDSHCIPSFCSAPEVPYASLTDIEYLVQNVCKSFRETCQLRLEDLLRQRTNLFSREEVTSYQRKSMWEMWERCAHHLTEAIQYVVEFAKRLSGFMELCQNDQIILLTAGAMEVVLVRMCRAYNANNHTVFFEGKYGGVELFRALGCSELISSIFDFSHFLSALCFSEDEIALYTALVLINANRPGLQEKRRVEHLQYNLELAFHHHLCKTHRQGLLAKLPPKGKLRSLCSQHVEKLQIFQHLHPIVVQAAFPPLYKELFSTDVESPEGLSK
#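 Schneider cells (Drosophila), stable Gal4 DBD–ROR gamma + UAS-luc; 1 hr cmpd preincubation; Cu2+ induction 700 uM final; 20 hr ambient; luminescence.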
# TGFb SMAD3 inh: inhibitors of TGF-b signaling; AID 588855; Potency, µM (top dose mostly 46.1 µM), without a hit: at the top dose activity, negative = inhibition, hits mostly inhibitors; HepG2 CAGA-GFP TGF-b/SMAD3 reporter, GFP fluorescence, 18 h; TGF-beta stimulated, 500 pg/mL final; 410,000 compounds, 1.2% hits; also: % is scaled to controls: 0 for no effect and ±100 for the full control effect; nearly all actives have a fitted effect of over 65% in size
#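 Inhibition was scored as loss of TGF-beta-induced (500 pg/mL final, 18 hours, 37 degrees C) GFP in HEPG2 cells carrying a CAGA-GFP reporter, in DMEM with 1% FBS. Well GFP was summed per cell; Activity was normalised to unstimulated and stimulated DMSO wells, then concentration-response fitting.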
# HepG2 tox: counter-screen for TGF-b inhibitors: cytotoxicity in HepG2 cells; HepG2 CAGA-GFP viability, ATP luminescence, 18 h; Potency, µM (series often up to 46.1 µM), without a hit: at the top dose activity change, negative = cytotoxicity, most hits filed as cytotoxic; 410,000 compounds, 0.76% hits; AID 588856
#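 CellTiter-Glo luminescence gave cytotoxicity after 18 hours at 37 degrees C. The cells were HepG2 CAGA-GFP in 1% FBS DMEM, stimulated with 500 pg/mL TGF-beta after compound addition. %Activity was normalised to no-cell wells (complete cell-killing) and DMSO (no toxicity), and curves were fitted and classified.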
# * hit, by the source's call; i = inactive; ? = inconclusive; . = no result shown; [ ] = dose if it differs, or a comment. Shown are actives, neighbours in structure and some others; about 6.3% of the full set was active somewhere. Calls follow the shape of the dose curve; as a rule, active = well fitted curve in the direction sought with a large enough effect; inconclusive = small, poorly fitted or top-dose-only effect, or another doubt; inactive = no such curve, though single readings can be large; an effect the other way counts as inactive or inconclusive. Potency is read from the fitted curve at half-maximal effect.
SMILES,ATXN viability,Gal4-VP16 FLuc,ATXN2 expr inh,RORg inh,TGFb SMAD3 inh,HepG2 tox
O=C(c1cc(COc2cccc(C(F)(F)F)c2)on1)N1CCC(c2ccccc2)CC1,i,-16.8%,-4.2%,-1.7%,?,-0.6%
Cc1cc(C)n(-c2nc(SCCN(C)C)c3c4c(sc3n2)COC(C)(C)C4)n1,?,7.08µM*,?,5.01µM*,?,-61.4%
Cc1ccc2c(C(=O)CNc3nccs3)c[nH]c2c1,.,.,.,.,1.2%,-27.1%
CCN(CC)C(=O)c1[nH]cnc1C(=O)N[C@@H](Cc1ccccc1)C(=O)OCc1ccccc1,i,?,4.2%,14.1µM*,-6.2%,-24.8%
O=C(N/N=C1\CC(c2ccccc2)Oc2ccccc21)c1ccccn1 (centres undefined),i,-7.7%,-21.0%,?,-14.9%,-23.9%
COc1ccc2c(c1)c1nc3ccccc3nc1n2Cc1ccc(OC)c(OC)c1,?,?,-6.0%,?,-26.6%,-2.2%
COc1ccc(CCNC(=O)c2ccc3c(c2)OCCO3)cc1,?,0.0%,-4.4%,-8.0%,0.0%,-1.6%
COc1ccc(-c2csc(N3CCC(c4ccccc4)C3)n2)cc1 (centres undefined),i,-6.0%,23.5%,11.2µM*,0.6%,0.4%
CC1(C)Cc2ccccc2C(NNC(=O)c2ccccn2)=N1,i,0.1µM*,?,0.0501µM*,-19.0%,-15.6%
S=C(NCc1ccccc1)Nc1cccc2ccccc12,i,5.62µM*,-22.7%,3.16µM*,?,-18.9%
COc1cccc(/C=C2\Sc3ccc(C(=O)NCc4cccnc4)cc3N(C)C2=O)c1,i,-18.9%,0.0%,20.6%,?,-19.1%
Cc1nc2[nH]c(=S)[nH]c2cc1Br,i,-2.9%,2.9%,11.2µM*,24.3%,22.8%
Cc1sc(N/N=C/c2cccs2)nc1-c1ccccc1,i,10µM*,41.0%,7.08µM*,?,-12.6%
COc1cccc(C(=O)C(C#N)=C(SC)SC)c1,.,?,.,-100.5%,?,10µM*
C=CCNc1ncnc2c1ncn2[C@H]1CN(CCN2CCOCC2)C[C@@H](CO)O1,i,.,12.8%,.,18.8%,0.4%
COc1ccccc1N1C(=O)c2ccc(C(=O)Nc3ccc(F)cc3)cc2C1=O,i,15.8µM*,.,-40.2%,-2.6%,-7.7%
COCCNC(=O)CN1C(=O)COc2ccc(S(=O)(=O)N3CCCC3)cc21,i,.,10.5%,.,-7.6%,-5.1%
COc1cc(C(=O)OCC(=O)Nc2ccc(SC(F)F)cc2)cc(OC)c1OC,i,1µM*,-6.2%,?,-14.8%,-6.8%
COCCCNCCOCCOc1ccc(Cl)cc1C(C)(C)C,?,-2.2%,?,-15.0%,20µM*,11.2µM*
CCN1C(=O)/C(=C\c2nc3ccccc3c(=O)n2CC)c2ccccc21,i,4.6%,-14.1%[11.3 µM],-13.5%,0.4%,-12.1%
CN(C(=O)c1cccc(NC(=O)Cc2ccc(NC(=O)C3CCCN(C(=O)C4CCC4)C3)cc2)c1)C1CCC1 (centres undefined),i,.,1.9%,.,-26.0%,4.2%
Cc1cc(C)c2sc(NC(=O)C3=COCCO3)nc2c1,i,5.62µM*,31.1%,0.794µM*,13.5%,-11.1%
COc1ccc(CNC(=O)N2CCc3nc(Nc4cc(OC)c(OC)c(OC)c4)ncc3C2)cc1,i,.,16.3%,.,2.6%,-14.1%
Cc1c(-c2ccccc2)c(=O)oc2c(CN3CCOCC3)c(O)ccc12,.,.,0.4%,.,-14.5%,-14.6%
Cc1cc(N2CCN(C)CC2)nc2ccc(NC(=O)Nc3ccccc3)cc12,.,.,-19.2%,.,?,12.6µM*
CCCCC(CCCCl)C(=O)Nc1ccccc1 (centres undefined),i,-2.0%,-22.6%[11.3 µM],-1.2%,-6.3%,20.3%
CN(C)C(=O)C1C2NC(=S)N(c3ccc(Cl)cc3)C1(C)Oc1ccc(Cl)cc12 (centres undefined),i,?,-2.2%,10µM*,10.6%,-45.8%
FC(F)(F)c1cc(CCN2C(=S)NC[C@@H]2c2ccccc2)cc(C(F)(F)F)c1,?,11.2µM*,?,5.62µM*,?,-70.4%
